Inhibition data for 95 compounds are collected here from PubChem BioAssay AID463190 (Sanford-Burnham Center for Chemical Genomics, 2010).

Structures are written as SMILES. Hit rate of the full screen: of about 330,000 compounds, about 7,300 (2.2%) were called active. Shown is part of a subset that was picked to be rich in actives. A number with no mark means an inactive call.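 Rule for the calls: active = inhibition of at least 40%; inactive = the rest.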

This assay in a line: growth inhibitors of tim10-1 mutant yeast, primary screen, luminescence, uHTS (AID 463190).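 Note: mutant grown at 25 °C; 0% = DMSO wells with yeast and 100% = wells holding no yeast.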 To be noted: S. cerevisiae tim10-1 ts strain growth, BacTiter-Glo, 24 h; at 20 µM; active compounds read high.
On to `O=C(c1cc2cc(Br)cc(Br)c2oc1=O)N1CCOCC1`, for which the inhibition was 7.28%.
For `Cc1onc(-c2ccccc2Cl)c1C(=O)N(Cc1ccc(N(C)C)cc1)C(C)C`, the inhibition was 23.4%.
In the case of `CCOC(=O)c1ccc(N2C(=O)CC(N3CCN(C(=O)c4ccccc4)CC3)C2=O)cc1` (stereo not given), the inhibition is 20%.
As for `C=CCNc1nc(C)nc(OC)n1`, the inhibition was 7.31%.
`CN1CCN(C(=O)CCc2ncc(C(F)(F)F)cc2Cl)CC1`: the inhibition was -4.04%.
As for `Nc1nc(-c2ccccc2)cc(-c2ccccc2)n1`, the inhibition was 41.6% (active).
Next, `COc1ccc(-n2c(SCC(=O)NCc3ccco3)nnc2-c2c[nH]c3ccccc23)cc1`: 7.58%; `COc1ccc(N(CC(=O)Nc2cc(OC)ccc2OC)S(=O)(=O)c2c(C)noc2C)cc1`: 29.9%.
In the case of `CCn1c(-c2cc(OC)ccc2OC)csc1=Nc1c(C)n(C)n(-c2ccccc2)c1=O`, the inhibition was 22.1%.
Consider `CCOC(=O)C1=C(C)NC(C)=C(C(=O)OCC)C1C1=COCCO1`, for which the inhibition was 4.91%.
Regarding `CCOc1ccc(CN2CCN(Cc3ccc(C)o3)CC2CCO)cc1` (stereo not given), the inhibition was 5.81%.
With `CC1(c2nnc(-c3ccncc3)o2)CC(c2cccnc2)=NO1` (stereo not given), the inhibition was -5.58%.
Regarding `C=CCNC(=O)CC12CC3CC(C1)CC(CC(=O)NCC=C)(C3)C2`, the inhibition is 9.8%.
On to `O=C(CCN1C(=O)c2ccncc2C1=O)Nc1cc(F)ccc1F`, for which the inhibition is 7.78%.
With `O=C(CCc1ccccc1)Nc1ncc([N+](=O)[O-])s1`, the inhibition was 45.9% (active).
For the compound `CC(C)Oc1ccc(C(CC(=O)N2CCOCC2)C(C)C)cc1` (stereo not given), the inhibition is 1.61%.
As to `COCCCn1c(SCc2cccc(OC)c2)nc2cc(OC)c(OC)cc2c1=N`, the inhibition was 28.6%.
Consider `COc1ccccc1C(=O)NCC(=O)OCC(=O)NNC(=O)c1ccc(Br)cc1`, for which the inhibition is -10.1%.
Regarding `O=C(CCCC(=O)N(CC(=O)NC1CCCC1)Cc1ccccc1Cl)Nc1ccccn1`, the inhibition was 14.9%.
Next, `C=CCOc1ccc(/C=N/n2cncn2)cc1OC`: 6.25%; `COc1ccc(N2CCN(C(=O)CCSCc3ccccc3F)CC2)cc1`: 40.2% (active); `COc1cccc(NC(=O)CN2CCN(CC(=O)Nc3ccccc3Cl)CC2)c1`: 19.6%.
Take `CCCNC(=O)CCn1cc(-c2ccc(OC)cc2)nc1CCN`: the inhibition was -4.9%.
For `COc1cc(NC(=O)C2CCN(c3cnccn3)CC2)cc(OC)c1`, the inhibition was 18.5%.
In the case of `N/C(=N\OC(=O)CCCC(=O)O)c1ncc(C(F)(F)F)cc1Cl`, the inhibition is 1.66%.
For `O=C(Nc1cccc([N+](=O)[O-])c1)N1CCc2ccccc2C1`, the inhibition is 13.3%.
Take `Cc1nc2ccc(C(=O)N3CCSCC3)cc2s1`: the inhibition is 4.92%.
In the case of `C/C(=N\NC(=O)c1cc2c(s1)CCC(C)C2)c1cccnc1` (stereo not given), the inhibition was 39.6%.
Consider `COc1ccc(Nc2nc(N)nc(CSC(=S)N3CCC(C)CC3)n2)cc1`, for which the inhibition is 46.2% (active).
In the case of `COCCN(C(=O)COC(=O)Cc1cccc(OC)c1)c1c(N)n(Cc2ccccc2)c(=O)[nH]c1=O` it was 0.462%.
Regarding `O=C(/C=C/c1ccc(Cl)c([N+](=O)[O-])c1)c1cccnc1`, the inhibition is 46.1% (active).
Next, `C=CC[C@@H](CC(=O)NCCO)C(=O)N[C@H](C)COC(=O)[C@@H](CC=C)CC(=O)OC(C)(C)C`: -5.11%.
In the case of `CC(=O)C1=C(O)C(=O)N(c2cccnc2)C1c1ccc([N+](=O)[O-])cc1` (stereo not given) it was 0.316%; in that of `Cc1cccc([C@H]2[C@@H]3C=CC[C@@H](C)[C@@H]3C(=O)N2Cc2ccccc2)c1`, 33.1%; in that of `O=C1CSC(=S)N1c1ccc(Cl)c(Cl)c1`, 42% (active).
In the case of `COc1ccc(C2=NN(C(C)=O)C(c3ccccc3)C2)cc1` (stereo not given) it was 19.4%; in that of `COc1ccc(-c2cc(=O)oc3cc(OCC(=O)N[C@@H](Cc4c[nH]c5ccccc45)C(=O)O)ccc23)cc1`, 16.2%.
Regarding `CC(Nc1nc(C(F)(F)F)nc2ccccc12)c1cccs1` (stereo not given), the inhibition was 42.6% (active).
With `CN(Cc1ccccc1)CC(O)COc1ccc(CNCc2cc3ccccc3s2)cc1` (stereo not given), the inhibition is -10.1%.
As for `COc1ccc(CN2C(=O)C(C)S/C2=N/N=C/c2ccco2)cc1` (stereo not given), the inhibition was 19.3%.
For the compound `Cc1ccc([N+](=O)[O-])cc1S(=O)(=O)N1CCCN(C)CC1`, the inhibition is -9.68%.
For `CN(CCC1CCOCC1)Cc1cn[nH]c1-c1ccc(-c2ccccc2)cc1`, the inhibition is 18%.
Next, `CCC(=O)Nc1ccc(S(=O)(=O)Nc2c(NC)c3ccccc3oc2=O)cc1`: 27%; `O=C(NCc1ccccc1)C(c1cccnc1)N(C(=O)c1csnn1)c1ccc(F)cc1` (stereo not given): -25%; `Cc1cccc(C(=O)OC(C)C(=O)NC2CCCc3ccccc32)c1O` (stereo not given): 14.7%.
Take `CNC(=O)N1c2ccccc2C=Cc2ccccc21`: the inhibition is -1.34%.
Regarding `Cc1ccc(OS(=O)Nc2cccc3nccnc23)cc1` (stereo not given), the inhibition is 54.6% (active).
As for `Nc1nc2n(n1)C(c1ccco1)CC(c1ccc(Cl)c(Cl)c1)N2` (stereo not given), the inhibition was 20.9%.
As for `Cc1nc2nc(C)c(CCC(=O)N3CCN(c4ccccc4)CC3)c(C)n2n1`, the inhibition is 1.14%.
With `O=c1nc(N2CCOCC2)nc2n1CCO2`, the inhibition is -13.4%.
Turning to `O=C(Nc1ccc2oc(-c3ccc4ccccc4c3)nc2c1)c1cccs1`, the inhibition is 3.31%.
For the compound `CCc1nc2ccc(C(=O)N3CCN(c4cccc(Cl)c4)CC3)cc2nc1CC`, the inhibition was 52.2% (active).
On to `COc1cccc(NC(=S)N(CCc2c(C)[nH]c3ccccc23)Cc2ccco2)c1`, for which the inhibition was 32.4%.
For the compound `COc1ccc(C(=O)OCC(=O)NCC2CCCO2)cc1[N+](=O)[O-]` (stereo not given), the inhibition is -1.22%.
For `COc1cccc(CN(C)CC2CCCN(CCc3ccc(Cl)cc3)C2)c1OC` (stereo not given), the inhibition was -21.5%.
In the case of `CCSC(C)CC1C/C(=N/O)c2c(C)noc2C1` (stereo not given), the inhibition was -9.02%.
Take `Cc1cccc(CN2CCC(CNC(=O)Nc3ccc(F)c(Cl)c3)CC2)c1`: the inhibition is 41.3% (active).
Turning to `CCOC(=O)NNc1cc(C(F)(F)F)ccn1`, the inhibition is -3.69%.
Consider `CCOC(=O)C1Cn2c(nc3c(c2=O)C(C)(CC)Cc2ccccc2-3)S1` (stereo not given), for which the inhibition was 40.7% (active).
With `CC(=O)Nc1ccc(C(=O)/C=C/c2ccc[nH]2)cc1`, the inhibition is -13.3%.
With `COc1ccc(OC)c2sc(NC(=O)C3COc4ccccc4O3)nc12` (stereo not given), the inhibition was 47.3% (active).
As to `COCCNC(=S)N(CCc1c(C)[nH]c2ccc(C)cc12)Cc1cccnc1`, the inhibition is 11.6%.
Turning to `COc1ccc(/C=N/N=C2/C(=O)Nc3ccccc32)cc1O`, the inhibition is 9.34%.
Next, `O=C(CC1NCCc2ccccc21)Nc1cccc(Cl)c1` (stereo not given): 34.9%; `CC(C)c1cc(CN2CCOCC2)cc(C(C)C)c1O`: -5.76%; `O=C(COc1ccccc1F)NNC(=O)c1ccc(N2CCCCC2)c([N+](=O)[O-])c1`: 41.3% (active).
In the case of `COC(=O)Cc1ccc(NC(=S)NCc2ccc(Cl)cc2)cc1` it was 20.1%; in that of `O=C(N/N=C/c1cccc(Br)c1)c1ccc(N2CCCC2=O)cc1`, -37.8%.
For `CC(C(=O)O)n1cnc2sc3c(c2c1=O)CCCC3` (stereo not given), the inhibition was 2.4%.
Take `O=C(/C=C/c1c(F)cccc1Cl)Nc1nn[nH]n1`: the inhibition was 10.7%.
Regarding `O=C(C(=O)N1CCc2ccccc2C1)c1c[nH]c2ccccc12`, the inhibition is 40.7% (active).
For the compound `COc1ccc(N2CCN(c3ccc([N+](=O)[O-])cc3Cl)CC2)cc1`, the inhibition was -1.93%.
In the case of `Oc1c(CN2CCCC2)cc(COCc2ccccc2)c2cccnc12` it was 14.6%.
Regarding `O=C(NCc1ccncc1)c1ccc(NS(=O)(=O)c2cccc([N+](=O)[O-])c2)cc1`, the inhibition is -9.55%.
In the case of `COc1cc(N=Cc2c(O)[nH]c3ccccc23)cc(OC)c1OC` it was 44% (active).
On to `Nc1nonc1-n1nnc(C(=O)N/N=C/c2c[nH]c3ccccc23)c1-c1ccccc1`, for which the inhibition is 11.6%.
For `Cc1noc(C)c1CCC(=O)N1CCCC(CO)(Cc2ccccc2)C1` (stereo not given), the inhibition was -14.1%.
In the case of `Cc1ccc(S(=O)(=O)Nc2ccc3ncccc3c2)cc1`, the inhibition was 18.6%.
Turning to `COc1ccc(CCNC(=O)c2ccc(CS(=O)(=O)c3ccc(Br)cc3)o2)cc1OC`, the inhibition is 24.5%.
Take `COc1ccc(OC)c(S(=O)(=O)N2CCCC(C(=O)N3CCC(C(N)=O)CC3)C2)c1` (stereo not given): the inhibition is -23.6%.
In the case of `CN(C)c1ccc(C(CNC(=O)c2ccc(F)cc2)c2c[nH]c3ccccc23)cc1` (stereo not given), the inhibition is 37.2%.
Next, `CCN(CC)c1ccc(C(=O)N/N=C(\C)c2cccc(OC)c2)cc1`: -18.4%; `COc1ccc(NS(=O)(=O)c2ccc3oc(SCC(N)=O)nc3c2)cc1`: 6.21%; `O=C(CC1(O)C(=O)N(CN2CCOCC2)c2ccccc21)c1ccccc1` (stereo not given): 15.9%.
For `COc1ccc(C(=O)Nc2ccc(-n3nncc3C(C)(C)C)cc2)cc1`, the inhibition was 44% (active).
On to `COc1ccc(-n2cc(-c3ccccc3)c3c(=S)nc[nH]c32)cc1`, for which the inhibition was 40.1% (active).
As to `CN1C(=O)C2(OCCCO2)c2cc(Cl)ccc21`, the inhibition is -14.9%.
Next, `Cc1ccc2c(c1)c1ncnc(N3CCc4ccccc4C3)c1n2C`: 44% (active).
On to `Cc1cc(OCC(=O)N2CCN(c3ncccn3)CC2)ccc1Cl`, for which the inhibition is 16%.
`O=C1COc2ccc(NC(=O)N3CCN(c4ccc(F)cc4)CC3)cc2N1`: the inhibition is -1.3%.
On to `CCCNC(=O)c1ccc(N2CCC3(CC2)CC(c2ccc(Cl)cc2)=NO3)c([N+](=O)[O-])c1`, for which the inhibition is 7.65%.
In the case of `CC(C)Oc1ccc(CC(=O)NNC(=S)Nc2ccc(Br)cc2)cc1` it was 17.7%; in that of `CCOc1ccc(-n2c(SC(C)C(=O)OC)nc3c(c2=O)SCC3)cc1` (stereo not given), 10.7%.
As to `CN1CCN(c2ccccc2NC(=O)COc2ccc(C3CCCCC3)cc2)CC1`, the inhibition was 42.9% (active).
On to `CCOC(=O)Cc1csc(NC(=O)COc2ccc3c(C)cc(=O)oc3c2)n1`, for which the inhibition was 11.9%.

In general, inhibition refers to the relative decrease from the control value, in per cent.
